# Measurements published in ChEMBL document CHEMBL4513216, “Probing the Open Global Health Chemical Diversity Library for Multistage-Active Starting Points for Next-Generation Antimalarials” (ACS Infect Dis, 2020).
# The whole screen tested about 69,000 compounds, of which about 8,600 (12%) showed an effect of 50% or more. The list comes from a sample in which strong results are over-represented; it also holds similar structures and randomly drawn compounds.
# Test system: Plasmodium berghei
# Test: Screen against P. berghei liver stage (PbLuc), transformed with Luciferase, at 10uM
# Format: functional, HepG2
# Settings: tested at 10 uM
row,SMILES,INHIBITION [%]
1,CC(=O)N1CC(C)CN(C(=O)c2cccnc2C)c2ccccc21 (centres undefined),-9.8
2,Cc1cc(N2CCC(N(C)C(=O)c3ccccc3F)CC2)nc(C)n1,56.1
3,O=C(Nc1cccnc1)C1=NN(c2ccccc2)C(=O)CN1,-141
4,Cc1c(CS(C)(=O)=O)cccc1NC(=O)CC1CCCC1,-15.9
5,CCNc1cc2c(nn1)CCN(C(=O)Cc1c(C)nn(C)c1C)C2,15.5
6,Cc1nccc([C@@H]2C[C@@H]3CCN(S(=O)(=O)C4CC4)C[C@H]3O2)n1,-37.9
7,CCN1CCOC(CNCc2c(Cl)nc3ccccn23)C1 (centres undefined),-13.6
8,O=S(=O)(NCCn1ccc(-c2ccccn2)n1)C1CCCCC1,40
9,O=S(=O)(c1ccccc1)N1CCC2(CCCN2Cc2ccccc2Cl)C1 (centres undefined),60.2
10,CN(C)S(=O)(=O)N1CC[C@]2(C[C@@H](OCc3ccccn3)CO2)C1,39.4
11,COCC(=O)N1CCC(c2cc3nc(C)cc(C(F)(F)F)n3n2)CC1,20.15
12,Cn1nnc2c1C(COCC1CC1)CN(C(=O)[C@H]1CCCO1)C2 (some centres undefined),68.9
13,CN1CCCN(C(=O)c2ccnn2-c2ccc3ccccn23)CC1,53.9
14,COCC(=O)N1CCN(C)C(=O)C(Cc2ccc(-c3cccs3)cc2)C1 (centres undefined),6.26
15,Cc1cc(C(=O)Nc2nc3c(s2)CN(S(=O)(=O)C2CC2)CC3)c(C)o1,-59.6
16,CC1C(=O)NCCN1CCOc1ccc(C#N)cc1 (centres undefined),-17.2
17,CC(C(=O)NC1CCN(C)CC1)n1nc(C(F)(F)F)c(Cl)c1C1CC1 (centres undefined),82.4
18,Cc1cnn(CCNCC(O)c2ccc(C(F)(F)F)cc2)c1 (centres undefined),23.3
19,CC(=O)N1CCCN(C(=O)NCc2cccnc2OC(C)C)CC1,-40.2
20,Cc1cnn(CC(C)NCc2cc(=O)n3cc(C)ccc3n2)c1 (centres undefined),-16.1
21,COc1ccc(OCCc2sc(C3(O)CCCNCC3)nc2C)cc1 (centres undefined),52.3
22,CCN(CC1CCOC1)C(=O)Nc1ccc(OCC(F)(F)F)nc1 (centres undefined),-1.885
23,CCN1C[C@@H]2[C@@H](OC)CCN(S(=O)(=O)c3ccccc3F)[C@@H]2C1,21.6

row,SMILES,INHIBITION [%]
1,CCc1nnc(CN2CCC(c3nc4cc(Cl)ccc4o3)CC2)o1,33.8
2,CN(C)C(=O)CN1CC[C@H]2CN(S(C)(=O)=O)C[C@@H]2C1=O,-41.8
3,Cc1nc(C(=O)N(CC(=O)N(C)C)CC(F)(F)F)c2ccccn12,53.3
4,Cn1cc(C(=O)N2CCCC(Cc3cncc4ccccc34)C2)cn1 (centres undefined),3.91
5,Cc1cc(C)c(CNC(=O)NCC2Cc3ccccc3O2)c(=O)[nH]1 (centres undefined),73.1
6,CCCN1CCCN(C(=O)c2oc(C)nc2C)CC1,2.7
7,C=C(C)CN1CCC(n2cc(C3CCCC3)nn2)CC1,46.4
8,O=S(=O)(C1CC1)N1CCc2c(CN3CCOCC3)cncc2C1,12.6
9,COc1ccccc1OC1CCN(C(=O)c2c[nH]c(=O)[nH]c2=O)CC1,-7.76
10,Cn1c(Cn2ccnc2)nnc1C1CCN(C(=O)c2ccoc2)CC1,-62.8
11,Cc1nc(Nc2cnccn2)cc(C2CCN(CCO)C2)n1 (centres undefined),23.2
12,Cc1noc(CNC(=O)NCC2(C)CCCc3ccccc32)n1 (centres undefined),6.29
13,c1cnc(N2CCC3(CCN(CC4CCOCC4)CC3)C2)nc1,5.67
14,CN1C(=O)[C@@H]2CC[C@H]1CN(C(=O)c1sccc1S(N)(=O)=O)C2,25.9
15,CCOCCCC(=O)NCCC(=O)N1CCN(c2ccccn2)CC1,-39.5
16,Cc1cc(-c2cccc3c2CCNC3)cnc1-n1cnnc1,26.4
17,Cc1ccccc1C(=O)NC1CCN(Cc2ncc(C(C)(C)C)o2)CC1,66.1
18,Cc1cc(C)nc(N(C)CCn2ccnc2C)n1,-45.7
19,COCCN1CCCN(C(=O)c2scnc2C)CC1,-2.03
20,COc1c[nH]c(C(=O)N2CCN(c3cccc(Cl)c3)CC2)cc1=O,38.8
21,CC(C)c1noc(CN(Cc2ccccc2F)C2CC2)n1,16.8
22,CC(NC1(CNC(=O)CC2CCCC2)CCOCC1)c1ccccc1 (centres undefined),82.1
23,Cc1oc(-c2ccco2)nc1CN1CCCC(Cn2cncn2)C1 (centres undefined),-97.8

row,SMILES,INHIBITION [%]
1,CC(=O)N1CCC(NC(=O)Cc2nc3nc(C)cc(C)n3n2)CC1,4.25
2,Cc1ccccc1NCc1nc2n(n1)CCCCC2,34.2
3,Cc1cccc2c1cnn2CCCNC(=O)c1cnn(C)c1,-17.2
4,CC(C)(C)Oc1ccc(CN)c(C(F)(F)F)c1,30.8
5,c1ccc(CN2CC[C@@H]3O[C@H](COCc4ccncc4)CC[C@@H]32)nc1,14.8
6,O=C(c1cncs1)N1CCC(Cc2cnc3[nH]ccc3c2)CC1,64.1
7,CNC(=O)CN1CCOCC2(C1)CN(C(=O)CC(C)C)CCO2 (centres undefined),-3.52
8,Cc1ccc(N2CC[C@@H]3[C@@H]2CCN3C(=O)Cc2cccs2)nn1,31.2
9,O=C(c1csnn1)N1CCc2[nH]nc(COc3cccc(Cl)c3)c2C1,73
10,CC(C)=CCCC(C)CN1CCC(n2cc(C(=O)NCCO)nn2)CC1 (centres undefined),60.9
11,CC(=O)N(Cc1ncc(C)o1)C1CCN(CCOc2ccccc2)C1 (centres undefined),8.31
12,COCCCN1CCCC(c2nccn2CC2CCC2)C1 (centres undefined),42.8
13,CN1CCN(C(=O)c2cn(-c3ccc(C(F)(F)F)cn3)nn2)CC1,59.1
14,CCn1cc(CN2C[C@@H]3CCCN3C[C@H]2CCSC)cn1,35.2
15,Cc1ccccc1C(C)NC(=O)c1ccc(=O)n(C)c1 (centres undefined),25.5
16,Cn1ccnc1CN1CCN(CC(O)c2ccc(F)cc2)CC1 (centres undefined),-18
17,COCC(=O)N1CC2=CC(C)(C)COc3ccc(OC)c(c32)C1,48
18,CCn1cc(CCC(=O)NCc2csc(C3CC3)n2)c(C)n1,22.9
19,COC(=O)[C@H](CCSC)NC(=O)Cn1ccc2c(Cl)cccc21,25
20,CCC(=O)Nc1ccc(F)cc1OC,27.6
21,Cc1c(NC(=O)c2cccc(Br)c2)c(C(=O)N(C)C)nn1C,45.8
22,Cc1cc(N)nc(SC2CCN(c3ccccc3)C2=O)n1 (centres undefined),6.94
23,CN1CCCCC[C@@H]2[C@@H]1[C@H](c1ccccc1)CN2C(=O)c1ccccn1,-37
